{
  "source": "PubChem BioAssay (EPA / NIEHS)",
  "note": "“And” between values parts separate entries of the source, which are not always exact repeats. Equal entries are not always repeated. Results filed as inconclusive are left out. More than one record can exist for a structure, and the calls need not agree. The source made the active and inactive calls. Rule for the calls: active = hit-call score of the fitted dose curve at least 0.9, where 1 is the maximum; inconclusive = response in the unintended direction; inactive = score below 0.9.",
  "data": [
    {"target": "Retinoic acid receptor RXR-alpha (Homo sapiens) (UniProt P19793)", "sequence (P19793 whole entry, looked up)": "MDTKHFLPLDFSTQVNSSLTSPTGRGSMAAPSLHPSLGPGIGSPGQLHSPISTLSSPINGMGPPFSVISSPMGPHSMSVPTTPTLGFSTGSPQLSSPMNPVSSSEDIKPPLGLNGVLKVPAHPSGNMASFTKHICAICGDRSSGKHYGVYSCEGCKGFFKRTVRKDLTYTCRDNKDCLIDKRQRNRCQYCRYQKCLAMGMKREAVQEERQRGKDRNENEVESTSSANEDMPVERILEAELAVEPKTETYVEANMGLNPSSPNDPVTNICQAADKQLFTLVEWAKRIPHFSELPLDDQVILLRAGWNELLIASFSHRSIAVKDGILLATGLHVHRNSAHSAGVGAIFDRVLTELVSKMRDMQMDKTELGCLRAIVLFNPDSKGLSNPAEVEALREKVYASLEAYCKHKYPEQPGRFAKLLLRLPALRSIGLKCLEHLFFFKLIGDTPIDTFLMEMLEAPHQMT", "assay": "OT_NURR1_NURR1RXRa_1440: Odyssey Thera (OT) 24-hour HEK293T Protein Complementation Assay for Nurr1/retinoid X receptor (RXR) (AID 2283386)", "description": "OT_NURR1_NURR1RXRa_1440 is a cell-based assay that uses HEK293T, a human kidney cell line, with measurements taken at 24 hours after chemical dosing in a 384-well plate.OT_NURR1_NURR1RXRa_1440 is one of one assay component(s) measured or calculated from the OT_NURR1_NURR1RXRa_1440 assay. It is designed to make measurements of protein fragment complementation, a form of binding reporter, as detected with fluorescence intensity signals by Protein-fragment Complementation technology.Data from the assay component OT_NURR1_NURR1RXRa_1440 was analyzed into 1 assay endpoint. This assay endpoint, OT_NURR1_NURR1RXRa_1440, was analyzed in the positive analysis fitting direction relative to DMSO as the negative control and baseline of activity. Using a type of binding reporter, measures of receptor for gain-of-signal activity can be used to understand the binding at the pathway-level as they relate to the gene RXRA. Furthermore, this assay endpoint can be referred to as a primary readout, because the performed assay has only produced 1 assay endpoint. To generalize the intended target to other relatable targets, this assay endpoint is annotated to the nuclear receptor intended target family, where the subfamily is non-steroidal.\nProtein-fragment complementation assay, or PCA, is a method for the identification and quantification of protein-protein interactions. In the PCA, the proteins of interest (\"bait\" and \"prey\") are each covalently linked to fragments of a third protein (e.g. DHFR, which acts as a \"reporter\"). Interaction between the bait and the prey proteins brings the fragments of the reporter protein in close proximity to allow them to form a functional reporter protein whose activity can be measured.", "values": [
      {"compound": "Cl/C=C/Cl", "outcome": "inactive"},
      {"compound": "Clc1nc(Cl)nc(Cl)n1", "outcome": "inactive"},
      {"compound": "CC(=O)[O][Hg][c]1ccccc1", "AC50": "0.266 µM (active)"},
      {"compound": "C=CCc1ccc(OC)cc1", "outcome": "inactive"},
      {"compound": "CN(C)N=O", "outcome": "inactive"},
      {"compound": "CC1(C)CCC(Cc2ccc(Cl)cc2)C1(O)Cn1cncn1", "note": "(stereo not given)", "outcome": "inactive"},
      {"compound": "C=C(C)C#N", "outcome": "inactive"},
      {"compound": "CCC[CH2][Sn]([CH2]CCC)([CH2]CCC)[O]C(=O)c1ccccc1", "outcome": "inactive"},
      {"compound": "Cn1sc(Cl)cc1=O", "outcome": "inactive"},
      {"compound": "CC(=O)c1cc(C(C)(C)C)cc2c1CCC2(C)C", "AC50": "86.9 µM (active)"},
      {"compound": "BrCCBr", "outcome": "inactive"},
      {"compound": "NNC(=S)NN", "outcome": "inactive"},
      {"compound": "C[C@]12CCC(=O)C[C@@H]1CC[C@@H]1[C@@H]2CC[C@]2(C)[C@@H](O)CC[C@@H]12", "outcome": "inactive", "AC50": "40.3 µM (active)"},
      {"compound": "CC(C)(C)CC(C)(C)c1ccc(O)cc1", "AC50": "11.2 µM (active)"},
      {"compound": "CNC(=O)O/N=C/C(C)(C)S(C)=O", "note": "(stereo not given)", "outcome": "inactive"},
      {"compound": "Cc1ccccc1N", "outcome": "inactive"},
      {"compound": "COc1cc(-c2ccc(N)c(OC)c2)ccc1N", "outcome": "inactive", "AC50": "67.1 µM (active) and 41.3 µM (active) and 50 µM (active)"},
      {"compound": "Fc1ccc(C2(Cn3cncn3)OC2c2ccccc2Cl)cc1", "note": "(stereo not given)", "outcome": "inactive"},
      {"compound": "O=C(O)C(Cl)(Cl)Cl", "outcome": "inactive"},
      {"compound": "OCC(O)CCl", "note": "(stereo not given)", "outcome": "inactive"},
      {"compound": "Clc1ccc(COC(Cn2ccnc2)c2ccc(Cl)cc2Cl)cc1", "note": "(stereo not given)", "AC50": "11.6 µM (active)"},
      {"compound": "COP(=O)(OC)O/C(=C\\Cl)c1cc(Cl)c(Cl)cc1Cl", "outcome": "inactive"},
      {"compound": "CCOC(=O)Nc1cccc(OC(=O)Nc2ccccc2)c1", "outcome": "inactive"},
      {"compound": "Clc1ccc(C2(Cn3cncn3)CC(Br)CO2)c(Cl)c1", "note": "(stereo not given)", "outcome": "inactive"},
      {"compound": "CC(C)c1cccc(C(C)C)c1O", "outcome": "inactive"},
      {"compound": "CCC1(c2ccc(N)cc2)CCC(=O)NC1=O", "note": "(stereo not given)", "outcome": "inactive"},
      {"compound": "CCOP(=S)(OCC)Oc1nc(Cl)c(Cl)cc1Cl", "AC50": "85.3 µM (active)", "outcome": "inactive"},
      {"compound": "O=C(Cc1ccccc1)c1ccccc1", "outcome": "inactive"},
      {"compound": "O=S(=O)(c1ccc(Cl)cc1)c1ccc(Cl)cc1", "outcome": "inactive"},
      {"compound": "N#CN=C(N)N", "outcome": "inactive"},
      {"compound": "CC12CC1(C)C(=O)N(c1cc(Cl)cc(Cl)c1)C2=O", "note": "(stereo not given)", "outcome": "inactive"},
      {"compound": "O=C(O)C(F)(F)C(F)(F)C(F)(F)C(F)(F)C(F)(F)C(F)(F)F", "outcome": "inactive"},
      {"compound": "COC(=O)c1sccc1S(=O)(=O)NC(=O)Nc1nc(C)nc(OC)n1", "outcome": "inactive"},
      {"compound": "O=C(O)C(F)(F)C(F)(F)C(F)(F)C(F)(F)C(F)(F)C(F)(F)C(F)(F)C(F)(F)C(F)(F)C(F)(F)F", "outcome": "inactive"},
      {"compound": "O=C1CCCN1", "outcome": "inactive"},
      {"compound": "CCCCCCCCc1ccc(O)cc1", "outcome": "inactive", "AC50": "57.4 µM (active)"}
    ]}
  ]
}
